{"source": "PubChem BioAssay (EPA / NIEHS)", "note": "Results filed as inconclusive are left out. Calls of active or inactive are those of the source. How the source made its calls: active means hit-call score of the fitted dose curve at least 0.9, where 1 is the maximum; inconclusive means response in the unintended direction; inactive means score below 0.9."}
{"target": "Oxysterols receptor LXR-beta (Homo sapiens) (UniProt P55055)", "sequence (P55055 whole entry, looked up, the tested form may be a part)": "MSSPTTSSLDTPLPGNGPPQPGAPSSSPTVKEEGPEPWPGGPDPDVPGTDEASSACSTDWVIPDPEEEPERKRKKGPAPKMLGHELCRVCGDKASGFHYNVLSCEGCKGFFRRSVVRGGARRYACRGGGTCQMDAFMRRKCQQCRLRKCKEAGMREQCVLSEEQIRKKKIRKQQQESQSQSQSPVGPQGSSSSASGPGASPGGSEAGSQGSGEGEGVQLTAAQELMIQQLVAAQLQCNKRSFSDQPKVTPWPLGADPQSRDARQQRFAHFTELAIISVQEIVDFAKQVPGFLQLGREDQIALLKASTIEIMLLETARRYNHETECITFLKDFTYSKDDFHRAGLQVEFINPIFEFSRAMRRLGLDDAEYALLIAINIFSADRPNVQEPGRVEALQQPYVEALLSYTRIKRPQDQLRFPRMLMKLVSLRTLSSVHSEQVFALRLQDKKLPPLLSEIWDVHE", "assay": "ATG_LXRb_TRANS: Attagene TRANS-FACTORIAL HepG2 Assay for human Liver X Receptor beta (LXRb) (AID 2282981)", "conditions": "HepG2 Attagene TRANS GAL4-LXRb reporter, mRNA", "procedure": "ATG_TRANS is a cell-based, multiplexed-readout assay that uses HepG2, a human liver cell line, with measurements taken at 24 hours after chemical dosing in a 24-well plate.ATG_LXRb_TRANS is one of 30 assay component(s) measured or calculated from the ATG_TRANS assay. It is designed to make measurements of mRNA induction, a form of inducible reporter, as detected with fluorescence intensity signals by Reverse transcription polymerase chain reaction (RT-PCR) and Capillary electrophoresis technology.Data from the assay component ATG_LXRb_TRANS was analyzed into 1 assay endpoint. This assay endpoint, ATG_LXRb_TRANS, was analyzed in the positive analysis fitting direction relative to DMSO as the negative control and baseline of activity. Using a type of inducible reporter, measures of mRNA for gain-of-signal activity can be used to understand the reporter gene at the transcription factor-level as they relate to the gene NR1H2. Furthermore, this assay endpoint can be referred to as a primary readout, because this assay has produced multiple assay endpoints where this one serves a reporter gene function. To generalize the intended target to other relatable targets, this assay endpoint is annotated to the nuclear receptor intended target family, where the subfamily is non-steroidal.\nHuman liver HepG2 cells are transiently transfected with multiple reporter transcription units (MRTUs) in 6-well plates using FuGene 6 reagent (Roche; 3 ml FuGene/1 mg DNA). The MRTU constructs are regulated by a cis-regulating element (promoter). […] A major difference between the CIS and TRANS system is that in CIS activities of endogenous TFs are measured, whereas the TRANS assay evaluates changes in activities of exogenous, chimeric NR-Gal4 proteins. […] At the end of 24 hour incubation, total RNA was isolated using TriZol reagent (Invitrogen). The isolated RNA is then reverse-transcribed using oligo(dT) primer and Mo-MLV reverse transcriptase (Invitrogen) with DNAse I (Ambion) treatment for 30 min. The one-tenth of the produced cDNA was amplified by PCR using Taq DNA polymerase (Invitrogen) and two reporter sequence-specific primers. The PCR products were fluorescently labeled by primer extension with 6-arboxyfluorescein (6-FAM) 5'-labeled reporter sequence-specific primer (2 min at 95 C, 20 s at 68 C and 10 min at 72 C) and these products were digested with 5U of HpaI (New England Biolabs) for 2h at 37 C. The fragments were purified using Qiaquick PCR columns (Qiagen), analyzed on an ABI 3130xL genetic analyzer (Applied Biosystems) with peak positions identified by using a set of X-rhodamine (ROX)-labeled MapMarker1000 molecular weight standards (BioVentures). The raw capillary electrophoresis data was processed using Attagraph software (Attagene)."}
{"smiles": "OCC(F)(F)OC(F)(F)C(F)(F)OC(F)(F)C(F)(F)OC(F)(F)F", "outcome": "inactive"}
{"smiles": "O=C(O)C=CC(F)(C(F)(F)F)C(F)(F)F", "outcome": "inactive"}
{"smiles": "Clc1ccc(Oc2ccccc2)cc1", "outcome": "inactive"}
{"smiles": "O=C(O)C(F)(OC(F)(F)C(F)(F)C(F)(F)F)C(F)(F)F", "note": "(stereo not given)", "outcome": "inactive"}
{"smiles": "CCOP(=S)(OCC)SCS(=O)(=O)CC", "outcome": "inactive"}
{"smiles": "Nc1ccc([N+](=O)[O-])cc1Cl", "outcome": "inactive"}
{"smiles": "CC(=O)CCc1ccc2c(c1)OCO2", "outcome": "inactive"}
{"smiles": "Cn1[nH]nnc1=S", "outcome": "inactive"}
{"smiles": "COC(=O)C(F)(F)C(F)(F)OC(F)(C(F)(F)F)C(F)(F)OC(F)=C(F)F", "note": "(stereo not given)", "outcome": "inactive"}
{"smiles": "O=c1ssc(Cl)c1Cl", "outcome": "inactive"}
{"smiles": "CCC1(c2ccccc2)C(=O)N=C(O)NC1=O", "note": "(stereo not given)", "outcome": "inactive"}
{"smiles": "CCCCC(CC)COC(=O)c1c(Br)c(Br)c(Br)c(Br)c1C(=O)OCC(CC)CCCC", "note": "(stereo not given)", "outcome": "inactive"}
{"smiles": "CC(C)(C)N(NC(=O)c1ccc(Cl)cc1)C(=O)c1ccccc1", "outcome": "inactive"}
{"smiles": "O=S(=O)(c1ccc(O)cc1)c1ccc(O)cc1", "outcome": "inactive"}
{"smiles": "O=[N+]([O-])c1ccccc1", "outcome": "inactive"}
{"smiles": "ClC(Cl)=C(c1ccc(Cl)cc1)c1ccccc1Cl", "outcome": "inactive"}
{"smiles": "ClC(Cl)(Cl)c1ccccc1", "outcome": "inactive"}
{"smiles": "c1ccc2c(c1)Nc1ccccc1S2", "outcome": "inactive"}
{"smiles": "ClC1=C(Cl)C2(Cl)C3C(Cl)C(Cl)CC3C1(Cl)C2(Cl)Cl", "note": "(stereo not given)", "outcome": "inactive"}
{"smiles": "CCOP(=O)(O)C(N)=O", "outcome": "inactive"}
{"smiles": "O=P1(N(CCCl)CCCl)NCCCO1", "note": "(stereo not given)", "outcome": "inactive"}
{"smiles": "CCOS(=O)(=O)OCC", "outcome": "inactive"}
{"smiles": "CCCCN(CC)C(=O)SCCC", "outcome": "inactive"}
{"smiles": "NNC(N)=S", "outcome": "inactive"}
{"smiles": "Nc1cc2c3c(c1)C(c1ccccc1)=N[C@@H](NC(=O)c1cccnc1)C(=O)N3CC2", "outcome": "inactive"}
{"smiles": "CCOC(=O)c1ccccc1N", "outcome": "inactive"}
{"smiles": "[N-]=[N+]=[N-]", "AC50": "100 µM (active)"}
{"smiles": "N#Cc1cc([N+](=O)[O-])ccc1N", "outcome": "inactive"}
{"smiles": "c1ccc2c(c1)sc1ccccc12", "outcome": "inactive"}
{"smiles": "OCC(F)(F)OC(F)(F)C(F)(F)OC(F)(F)C(F)(F)OC(F)(F)CO", "outcome": "inactive"}
{"smiles": "O=NN1CCCC1", "outcome": "inactive"}
{"smiles": "CN(C)C(=O)Cl", "outcome": "inactive"}
{"smiles": "O=[N+]([O-])c1ccc(Cl)c(Cl)c1", "outcome": "inactive"}
{"smiles": "FC(F)(F)C(F)(C(F)(F)F)C(F)(F)C(F)(F)CC1CO1", "note": "(stereo not given)", "outcome": "inactive"}
{"smiles": "CC1=C(C(=O)Nc2ccccc2)S(=O)(=O)CCO1", "outcome": "inactive"}
{"smiles": "CC(O)C(F)(F)C(F)(F)F", "note": "(stereo not given)", "outcome": "inactive"}
{"smiles": "OCC1CO1", "note": "(stereo not given)", "outcome": "inactive"}
{"smiles": "CCOC(=O)c1ccccc1C(=O)OCC", "outcome": "inactive"}
{"smiles": "O=C(O)C1C(C(=O)O)C2(Cl)C(Cl)=C(Cl)C1(Cl)C2(Cl)Cl", "note": "(stereo not given)", "outcome": "inactive"}
{"smiles": "FC(F)(F)c1ccc(Cl)cc1", "outcome": "inactive"}
